AMA1-RON2 inh: AMA1-RON2 (P. falciparum) interaction inhibition; AlphaScreen AMA1-biotinylated RON2 peptide binding; Potency, µM (highest dose often 58.2 µM), for the others: top-dose activity change, negative = inhibition, hits mostly inhibitors; actives 0.2% (n = 360,000); AID 720542;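 also: 0% = vehicle wells and -100% = peptide control; nearly all actives have a fitted effect of over 45% in size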
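AMA1 (3D7) with his tag at 25 nM final met compounds first, then biotinylated RON2 peptide at 25 nM; detection used donor plus acceptor beads, 10 µg/mL apiece, read by AlphaScreen after 30 min at room temperature.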
Pf growth 48h: inhibits P. falciparum growth in the first generation, 48 h | P. falciparum luciferase growth in erythrocytes, 48 h | Potency, µM (titrated, usually from 28.7 µM), without a hit: at the top dose activity change, negative = inhibition, hits mostly inhibitors | actives 5.9% (n = 310,000) | AID 504832
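First compound was added to culture medium, then infected red cells at 0.1% parasitemia and 2% hematocrit (final). After incubation at 37 C under 5% CO2, luciferase detection reagent was dispensed and light output recorded.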
AmpC no deterg: AmpC beta-lactamase inhibition without detergent; actives 0.52% (n = 330,000); P00811; AID 485341; AmpC nitrocefin hydrolysis, absorbance 480 nm, 0.0001% Triton; Potency, µM (top dose mostly 57.1 µM), without a hit: top-dose activity change, negative = inhibition, actives largely listed as inhibitors;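 also: plate controls were no compound for no effect and no enzyme for full effect; nearly all actives have a fitted effect of over 20% in size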
Target sequence (P00811 whole entry, looked up): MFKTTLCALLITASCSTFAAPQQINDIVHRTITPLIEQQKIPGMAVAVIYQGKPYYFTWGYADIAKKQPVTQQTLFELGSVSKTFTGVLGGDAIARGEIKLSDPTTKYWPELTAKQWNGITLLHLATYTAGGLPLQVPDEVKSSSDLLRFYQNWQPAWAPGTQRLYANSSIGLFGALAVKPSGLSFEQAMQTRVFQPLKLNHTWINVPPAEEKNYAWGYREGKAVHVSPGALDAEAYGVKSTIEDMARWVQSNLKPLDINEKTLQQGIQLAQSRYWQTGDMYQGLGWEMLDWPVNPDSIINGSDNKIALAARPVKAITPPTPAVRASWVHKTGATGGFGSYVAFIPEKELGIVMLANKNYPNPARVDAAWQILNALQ
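AmpC (5.3 nM in the dispensed reagent) in 20 mM phosphate pH 7.0 with 0.01% (detergent screen) or 0.0001% Triton X-100 was preincubated with compounds for 15 min at room temperature. Nitrocefin was then added from an 800 uM solution, and hydrolysis was followed at 480 nm.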
Pf growth 96h: P. falciparum growth inhibition at 96 hours. Potency, µM (titrated, usually from 28.7 µM), without a hit: at the top dose activity change, negative = inhibition, actives largely listed as inhibitors. P. falciparum luciferase reporter growth, 96 h. actives 6.9% (n = 320,000)
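Readout is luminescence from an integrated firefly luciferase in P. falciparum. Red cells, 2% hematocrit and 0.05% parasitemia final, were cultured with compound through two parasite generations (96 hours) at 37 C, 5% CO2.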
HCV inh: blocks hepatitis C virus. Huh7.5.1 HCVcc-Cre infection, luciferase reporter, 44 h. Potency, µM (series often up to 41.8 µM), inactives show at the highest dose activity change, negative = inhibition, actives largely listed as inhibitors. actives 3.4% (n = 340,000)
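Antiviral activity was scored by luciferase reporter output from cells infected with HCVcc-Cre (~0.5 moi) in presence of compound, 44 h infection period, cells seeded 1,000/well 4 h prior.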
AmpC detergent: inhibitors of E. coli AmpC beta-lactamase with detergent; AmpC hydrolysis of nitrocefin, absorbance 480 nm, 0.01% Triton; Potency, µM (highest dose often 114 µM), for inactives: top-dose activity change, negative = inhibition, usual class: inhibitors; actives 0.041% (n = 370,000);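 also: 0% = no-compound wells and -100% = no-enzyme wells; nearly all actives have a fitted effect of over 25% in size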
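20 mM phosphate pH 7.0 + 0.01% (detergent screen) or 0.0001% Triton X-100; 5.3 nM AmpC reagent; cpd preinc 15 min RT; nitrocefin (800 uM stock) to start; A480 q20 s × 4 min; Activity was normalised to no-enzyme and no-compound control wells.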
The depositor's hits bear a star; ? = inconclusive; . = no result given; [ ] = dose if it differs, or a comment. Hits are enriched below; roughly 11% of the tested compounds scored in any of these assays. Calls follow the shape of the dose curve; as a rule, active = well fitted curve in the direction sought with a large enough effect; inconclusive = small, poorly fitted or top-dose-only effect, or another doubt; inactive = no such curve, though single readings can be large; an effect the other way counts as inactive or inconclusive. Unless noted, % is scaled to controls: 0 for no effect and ±100 for the full control effect; potency is read from the fitted curve at half-maximal effect.

SMILES	AMA1-RON2 inh	Pf growth 48h	AmpC no deterg	Pf growth 96h	HCV inh	AmpC detergent
CCOC(=O)N1CCN(C(=O)c2cccn3c(=O)c4sccc4nc23)CC1	1%	27%	-3%	2.3µM*	7%	2%
Cc1ccc(NC(=O)C(=O)NCCc2sc(-c3ccc(Cl)cc3)nc2C)cc1C	.	.	.	.	.	-3%
OC(CCN1CCCC1)(c1ccccc1)C1CCCCC1 (stereo unspecified)	-2%	-35%	-1%	-67%	3%[8.37 µM]	-4%
C/C(=N\NC1=NCCN1)c1ccc(N)c([N+](=O)[O-])c1	0%	2.1µM*	-2%	?	?	2%
Cc1cccc(/C=C2/S/C(=N/N=C3\CC4CCC3(C)C4(C)C)NC2=O)c1 (stereo unspecified)	-12%	?	-45%	8.3µM*	?	0%
O=C(Nc1cccc(S(=O)(=O)Nc2ccc(Cl)cc2)c1)c1ccc(Cl)nc1	6%	-10%	-19%	?	1.6µM*	-7%
Cc1cn2c(=O)cc(COC(=O)c3cccc(NC(=O)COc4ccccc4)c3)nc2s1	.	.	.	.	.	8%
O=C(N1CCCCC1)C12CC3CC(C1)CC(C(=O)N1CCCCC1)(C3)C2	4%	-18%	4%	.	4%	?
COc1ccc2cc1Oc1ccc(cc1)C[C@H]1c3cc(c(OC)cc3CCN1C)Oc1c(OC)c(OC)cc3c1[C@H](C2)N(C)CC3	-20%	2.1µM*	214%	2.1µM*	?	0%
Cc1cc2ncn(/N=C/c3ccc([N+](=O)[O-])s3)c2cc1C	-1%	2.6µM*	8%	3.7µM*	11µM*	-10%
CCc1ccc(S(=O)(=O)c2nnn3c2nc(NCCNC(C)=O)c2cc(Cl)ccc23)cc1	.	.	.	.	.	-2%
C=CCC[C@@H](Cc1ccc(F)cc1)C(=O)OCCNC(=O)[C@@H](CC=C)CC(=O)N(CCO)Cc1ccccc1	-1%	.	308%	.	10µM*	.
Cc1cccc(NC(=O)CSc2nnc(CNC(=O)c3ccc(S(=O)(=O)N(C)C)cc3)n2-c2ccc(F)cc2)c1	-25%	-14%	101%	?	?	-13%
COc1cc2[nH]c(=O)n(CCCC(=O)NCc3ccccc3Cl)c(=O)c2cc1OC	.	.	.	.	.	-3%
COc1ccc(-c2cn[nH]c2-c2ccc(OCc3ccc([N+](=O)[O-])cc3)cc2O)cc1OC	86%	10µM*	-40%	9.3µM*	?	-3%
O=C(CCN1C(=O)c2ccccc2C1=O)Nc1ccc(-c2cn3ccsc3n2)cc1	-3%	6%	-17%	?	-25%	-12%
CCOC(=O)C1CCCN(c2c(Nc3ccc(C)c(C)c3)c(=O)c2=O)C1 (stereo unspecified)	-3%	8.3µM*	-25%	-16%	12%	?
O=S(=O)(c1cc(Br)c(Br)s1)N1CCN(c2ccccc2)CC1	.	.	.	.	.	6%
CC(C)CCN1CCN(Cc2ccc(C#CCCO)cc2)CC1CCO (stereo unspecified)	16%	-20%	-14%	12µM*	-4%	-3%
CCOC(=O)c1c(-c2ccc(F)cc2)csc1NC(=O)c1c(-c2ccccc2)noc1C	-29%	?	-20%	-1%	?	-2%
CC[C@@H](CCC=C(C)C)C(=O)N(Cc1ccccc1)c1ccccc1	33%	8.3µM*	-1%	?	?	3%
C[C@H](NC(=O)c1ccccc1)C(=O)N1CCN(Cc2ccc3c(c2)OCO3)CC1	1%	.	-5%	.	6%	.
O=c1nccc(N/N=C/c2ccccc2O)[nH]1	33%	9.3µM*	-17%	0.83µM*	?	-5%
COCCSc1ccccc1C(=O)Nc1ccc([N+](=O)[O-])cc1OC	-7%	-11%	-2%	-2%	?	-6%
CC(C)c1csc(CN2CCN(CCc3ccccc3)C(CCO)C2)n1 (stereo unspecified)	3%	?	107%	1.7µM*	5%	-7%
SMILES	AMA1-RON2 inh	Pf growth 48h	AmpC no deterg	Pf growth 96h	HCV inh	AmpC detergent
CCOc1cc(CNCCO)cc(Br)c1OCc1cccs1	-3%	?	34%	?	5.6µM*	-1%
O=C(CN1CCC(c2nc3ccccc3s2)CC1)NCc1cccs1	-3%	-14%	67%	?	3.2µM*	0%
COC(=O)c1ccccc1NC(=O)CCCn1c(=O)c2cccn2c2cccnc21	.	.	.	.	.	2%
CCc1c(C)c(C#N)c2nc3ccccc3n2c1Nc1cccc(C(F)(F)F)c1	.	.	.	.	.	0%
Cc1c(C#N)c(N)nc2c3c(sc12)NC(=O)CC3c1ccc(Cl)cc1 (stereo unspecified)	-3%	?	?	-13%	22µM*	-11%
CCN(c1ccccc1)S(=O)(=O)c1cccc(C(=O)Nc2ccc(C)cn2)c1	0%	8.3µM*	-24%	9.3µM*	?	0%
COc1cc(OC)cc(-n2c(=O)c3sccc3n(Cc3cc(=O)n4c(C)cccc4n3)c2=O)c1	.	.	.	.	.	-1%
C/C(=N\Nc1nc(C)cc(-c2ccccc2)n1)c1ccc(O)cc1	24%	?	-24%	0%	11µM*	?
Cc1noc(C)c1S(=O)(=O)N(CC(=O)NCCc1ccc(Cl)cc1)c1ccc(C(C)C)cc1	.	.	.	.	.	0%
CCn1c(-c2cc(-c3ccc(C)c(C)c3)nc3ccccc23)n[nH]c1=S	.	4.1µM*	-39%	3.7µM*	.	7%
O=C(Nc1ccon1)c1ccc(S(=O)(=O)N2CCCCCC2)cc1	6%	9.3µM*	-7%	?	9%	?
CS(=O)(=O)N(CC(=O)N1CCCCCC1)Cc1ccc(Cl)cc1	-3%	14%	109%	.	-18%	?
COc1ccc(CCNC(=O)c2cnn(-c3ccc(F)cc3)c2C2CCN(C(=O)OC(C)(C)C)CC2)c(OC)c1	.	.	.	.	.	-1%
COc1ccc(Cl)cc1NC(=O)COc1cccc(-n2cnnn2)c1	0%	-22%	-18%	1%[5.75 µM]	?	-4%
CN(C)C1(CNC(=O)COc2cccc(Cl)c2)CCCCC1	.	.	.	.	.	27%
O=C(Cn1c(=O)n(Cc2ccc3c(c2)OCO3)c(=O)c2ccccc21)N1CCCc2ccccc21	-7%	10µM*	-40%	.	14%	-1%
